Source: the supplement of paper PMC3334620
Over roughly 33,000 sequences, “E-score (-0.5 to 0.5)” has its median near -0.016; the highest 2% begin near 0.3. The entries come from a sample that favours the highest values as a whole.

Biological target: T1, Yer184c (UniProt P39961)
T1 sequence: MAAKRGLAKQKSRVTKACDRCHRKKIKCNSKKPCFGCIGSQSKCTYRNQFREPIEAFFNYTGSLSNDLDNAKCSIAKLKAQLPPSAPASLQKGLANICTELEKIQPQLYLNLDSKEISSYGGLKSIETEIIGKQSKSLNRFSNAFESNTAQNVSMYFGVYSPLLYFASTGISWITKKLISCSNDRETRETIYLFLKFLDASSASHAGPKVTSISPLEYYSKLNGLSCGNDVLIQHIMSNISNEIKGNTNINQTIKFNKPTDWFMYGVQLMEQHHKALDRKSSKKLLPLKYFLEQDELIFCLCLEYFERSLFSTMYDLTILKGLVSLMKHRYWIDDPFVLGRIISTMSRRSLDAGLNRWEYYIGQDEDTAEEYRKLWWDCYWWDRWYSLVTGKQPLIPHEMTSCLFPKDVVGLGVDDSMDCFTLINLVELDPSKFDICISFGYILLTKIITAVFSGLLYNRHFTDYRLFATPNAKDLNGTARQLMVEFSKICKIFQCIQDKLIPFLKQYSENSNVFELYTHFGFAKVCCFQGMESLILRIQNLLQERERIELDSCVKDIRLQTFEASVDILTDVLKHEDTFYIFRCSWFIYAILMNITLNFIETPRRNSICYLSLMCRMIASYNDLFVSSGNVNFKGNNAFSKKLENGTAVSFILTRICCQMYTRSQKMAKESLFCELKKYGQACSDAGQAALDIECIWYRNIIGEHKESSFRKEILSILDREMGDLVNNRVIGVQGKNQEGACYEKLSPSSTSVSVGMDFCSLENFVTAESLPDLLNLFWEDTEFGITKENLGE
Test: PBM E-score (8-mer binding enrichment) (E-score (-0.5 to 0.5)); higher = stronger / more preferred TF binding
Details: protein concentration: 100 nM; construct: GST-full length
Procedure: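 Universal 'all 10-mer' protein binding microarrays (Agilent AMADID 015681) probed with GST-tagged S. cerevisiae TFs (full-length or DBD) made by in vitro transcription/translation (PURExpress), about 100-200 nM. Bound TF was detected with fluorescent anti-GST. Each ungapped 8-mer (which stands for itself and its reverse complement) is scored by the PBM enrichment score (E-score), a modified Wilcoxon-Mann-Whitney statistic from -0.5 to +0.5, computed with the Universal PBM Analysis Suite. Scale: above 0.35 generally sequence-specific binding.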

Compared with ATCACGGG, CAATGCAG is higher in “PBM E-score” value: -0.164 for the first, -0.0658 for the second.

First: AGCCAGTC
Second: CGAGGATC
The “PBM E-score” value of the first is lower: -0.153 for the first, 0.0927 for the second.

First: GAACCTCC
Second: CAATTCAG
The “PBM E-score” value of the first is higher: -0.0558 for the first, -0.0853 for the second.

Going from CAGCCGAG to GGGCCGAA, the “PBM E-score” value falls from 0.275 to 0.243.

Compared with AGGCCGAG, CGGCCGAC is higher in “PBM E-score” value: 0.143 for the first, 0.381 for the second.

Going from AGGCCGAC to CGGCCGAG, the “PBM E-score” value rises from 0.0134 to 0.372.

First: TGGCCGAA
Second: CGGCCGAA
The “PBM E-score” value of the first is lower: 0.295 for the first, 0.415 for the second.

First: GGGCCGAC
Second: CACCCCCA
The “PBM E-score” value of the first is higher: 0.132 for the first, -0.206 for the second.

First: CCAATTGG
Second: TACTGTCA
The “PBM E-score” value of the first is higher: 0.041 for the first, -0.0937 for the second.

Compared with GCTCAAGC, ATGCTAAA is higher in “PBM E-score” value: -0.0698 for the first, 0.0332 for the second.

First: GATTGATA
Second: TGTTGTAA
The “PBM E-score” value of the first is lower: 0.0572 for the first, 0.148 for the second.

Going from ACCATCAG to GCGCCGTA, the “PBM E-score” value rises from -0.101 to 0.247.

Compared with TCGCCAAA, ACGCCGAA is higher in “PBM E-score” value: -0.0461 for the first, 0.343 for the second.

Compared with TCGCCGAA, GCGCCGAC is lower in “PBM E-score” value: 0.316 for the first, 0.206 for the second.

Compared with GCGCCGAA, ACGCCGAC is lower in “PBM E-score” value: 0.343 for the first, 0.198 for the second.

Going from TCGCCGCA to ACGCCGAT, the “PBM E-score” value rises from 0.0686 to 0.151.

First: AGGTATTG
Second: AAGGATAT
The “PBM E-score” value of the first is lower: -0.0873 for the first, 0.0287 for the second.

Going from CTCTCCCA to CGGTCGCA, the “PBM E-score” value rises from -0.211 to -0.0193.

Compared with TGCCCGAA, ACCAAAGT is lower in “PBM E-score” value: 0.0801 for the first, -0.0125 for the second.

Going from ATGGCCTC to ACGCTTCC, the “PBM E-score” value rises from -0.106 to 0.0165.

First: CTAAAGTC
Second: ACGGCACG
The “PBM E-score” value of the first is lower: -0.0167 for the first, 0.194 for the second.

First: ACGGCACC
Second: ACGGCATC
The “PBM E-score” value of the first is lower: -0.0473 for the first, 0.0862 for the second.

First: CCGGCACC
Second: GCGGCACC
The “PBM E-score” value of the first is higher: 0.352 for the first, 0.23 for the second.

Going from CCGGCACA to GCGGCACA, the “PBM E-score” value falls from 0.314 to 0.129.

Compared with CCGGCACG, CCGGCATC is higher in “PBM E-score” value: 0.288 for the first, 0.322 for the second.

First: CCGGCATA
Second: ACGGCACA
The “PBM E-score” value of the first is higher: 0.291 for the first, 0.0865 for the second.

Compared with TCGGCACA, ACAGCTAA is lower in “PBM E-score” value: 0.307 for the first, -0.0181 for the second.

First: CGCGGCCC
Second: AATGTTGT
The “PBM E-score” value of the first is higher: 0.0857 for the first, -2e-05 for the second.

Going from GCTCTTCA to ACACTAGC, the “PBM E-score” value rises from -0.187 to -0.101.

Compared with CTTCTTGA, ACTGGGCA is lower in “PBM E-score” value: -0.0452 for the first, -0.199 for the second.

First: CCGCCTCA
Second: CACCTCAG
The “PBM E-score” value of the first is higher: -0.051 for the first, -0.236 for the second.

Compared with ACCTAATG, CGGAGTGA is higher in “PBM E-score” value: -0.284 for the first, 0.153 for the second.

Going from GTAGGTTA to ATGCCGTA, the “PBM E-score” value rises from -0.00416 to 0.196.

First: ATGCCGTG
Second: ATGCCGAC
The “PBM E-score” value of the first is lower: 0.115 for the first, 0.243 for the second.

First: ATGCCGAA
Second: ATGCCAAA
The “PBM E-score” value of the first is higher: 0.408 for the first, -0.0656 for the second.

Compared with CTGCCGAA, ATGCCGAG is higher in “PBM E-score” value: 0.297 for the first, 0.346 for the second.

Compared with GTGCCGAA, GTGCCAAA is lower in “PBM E-score” value: 0.387 for the first, -0.00899 for the second.

Compared with CAAGCCTC, CGTCCCCA is lower in “PBM E-score” value: -0.237 for the first, -0.276 for the second.

Going from GACCATCC to GTGGCCAA, the “PBM E-score” value rises from -0.237 to -0.156.

Compared with ATCAGCCC, AACGAACT is higher in “PBM E-score” value: -0.386 for the first, 0.0561 for the second.

Compared with ACCGAACT, GCCGAACC is higher in “PBM E-score” value: 0.306 for the first, 0.323 for the second.

Compared with ACCGAACA, ACCGAACG is lower in “PBM E-score” value: 0.259 for the first, 0.235 for the second.

Going from GCCGAACA to CCCGAACA, the “PBM E-score” value falls from 0.329 to 0.0635.

First: CCCGAACC
Second: ACCGAACC
The “PBM E-score” value of the first is higher: 0.0911 for the first, 0.0575 for the second.

Going from CCTGGGCA to CGATGTGC, the “PBM E-score” value rises from -0.276 to -0.101.

Going from ACCCCACC to AGAATTGC, the “PBM E-score” value falls from 0.0874 to -0.134.

Going from AGGGCAAC to AATCGGCC, the “PBM E-score” value rises from -0.00172 to 0.146.

Compared with TATCGGAA, AATCGGAT is lower in “PBM E-score” value: 0.351 for the first, 0.327 for the second.

Compared with AATCGGCA, CATCGGAC is lower in “PBM E-score” value: 0.289 for the first, 0.174 for the second.

First: AATCGGGT
Second: CATCGGAA
The “PBM E-score” value of the first is lower: 0.173 for the first, 0.278 for the second.

Compared with GATCGGAA, GATCGGGC is lower in “PBM E-score” value: 0.279 for the first, 0.00638 for the second.

Going from GATCGGAC to AATCGGAC, the “PBM E-score” value falls from 0.322 to 0.152.

First: AATCGGCT
Second: AGTAACTA
The “PBM E-score” value of the first is higher: 0.349 for the first, 0.173 for the second.

First: AGAAAACC
Second: CACCCCGC
The “PBM E-score” value of the first is higher: 0.0683 for the first, 0.0453 for the second.

Compared with CGCAAGTA, GGACCCAA is lower in “PBM E-score” value: 0.0344 for the first, -0.081 for the second.

Compared with CCGTCAAA, ACTCTGGC is lower in “PBM E-score” value: 0.0576 for the first, -0.105 for the second.

Compared with AGAGAACG, AGACTAAG is lower in “PBM E-score” value: 0.0412 for the first, -0.0179 for the second.

Going from ATCGTGGC to ATAGATAT, the “PBM E-score” value rises from -0.101 to 0.161.

Compared with CGCTTTTC, ACTGGCAA is lower in “PBM E-score” value: -0.0353 for the first, -0.0748 for the second.

First: AGTCTAGG
Second: AATCGGGA
The “PBM E-score” value of the first is lower: -0.144 for the first, 0.0709 for the second.

Going from AATCGGAA to AATCGGAG, the “PBM E-score” value falls from 0.374 to 0.216.

First: ACTTCACC
Second: GCGCTTTA
The “PBM E-score” value of the first is higher: 0.18 for the first, 0.0325 for the second.

Compared with ACTGGCGG, CAATGCCG is higher in “PBM E-score” value: -0.0142 for the first, 0.22 for the second.

Compared with AAATGCCC, AAATGCCG is higher in “PBM E-score” value: -0.175 for the first, 0.353 for the second.

First: CGTGCGTC
Second: AATGTTCT
The “PBM E-score” value of the first is higher: 0.0693 for the first, 0.0086 for the second.

First: CTCGCCGA
Second: ACCGCCGG
The “PBM E-score” value of the first is lower: 0.193 for the first, 0.291 for the second.

Compared with ATCGCCGA, ATCGCCGG is higher in “PBM E-score” value: 0.365 for the first, 0.39 for the second.

Going from GTCGCCGA to ATCGCCGC, the “PBM E-score” value falls from 0.219 to 0.206.

Going from GCCCGTGA to AAATGCTC, the “PBM E-score” value rises from -0.132 to -0.0216.

Going from CCGGGTAA to CCGGGTTC, the “PBM E-score” value rises from 0.348 to 0.356.

First: CCGGGTTA
Second: TCGGGTAA
The “PBM E-score” value of the first is higher: 0.25 for the first, 0.0925 for the second.

Going from ACGGGTTC to CCGGGTAC, the “PBM E-score” value rises from 0.0138 to 0.117.

Compared with AGTTGTAG, AAGGTGTA is lower in “PBM E-score” value: 0.0893 for the first, -0.105 for the second.

First: CGCCACCG
Second: AGTCCCAT
The “PBM E-score” value of the first is higher: -0.156 for the first, -0.173 for the second.

Compared with CCAGACCC, AACTTTCA is higher in “PBM E-score” value: -0.262 for the first, 0.122 for the second.

Compared with ATACGGAT, ATACGGAC is lower in “PBM E-score” value: 0.196 for the first, 0.117 for the second.

Going from GTACGGAA to ATACGGAA, the “PBM E-score” value rises from 0.28 to 0.412.

First: CTACGGAA
Second: TTACGGAA
The “PBM E-score” value of the first is lower: 0.205 for the first, 0.355 for the second.

Going from CCTACTGA to GGTCTATA, the “PBM E-score” value falls from -0.151 to -0.16.

First: TGCCGCAA
Second: ACCGCATG
The “PBM E-score” value of the first is higher: 0.135 for the first, 0.0226 for the second.

First: ATGCTATG
Second: AGGAATAC
The “PBM E-score” value of the first is lower: -0.117 for the first, -0.0183 for the second.

First: CGGAATTA
Second: CGGAAGCA
The “PBM E-score” value of the first is higher: 0.352 for the first, 0.332 for the second.

Compared with GGGAATCA, GGGAATAC is lower in “PBM E-score” value: 0.0818 for the first, 0.0278 for the second.

Compared with AGGAATTA, CGGAAGCC is higher in “PBM E-score” value: 0.0841 for the first, 0.211 for the second.

Going from CGGAATCA to CGGAATAC, the “PBM E-score” value rises from 0.306 to 0.353.

Compared with CGGAATTC, AGGAATCA is lower in “PBM E-score” value: 0.277 for the first, 0.078 for the second.

With GGGAAGCA the “PBM E-score” value was -0.128.
